These results are taken from PubChem BioAssay.

SMILES strings stand for the structures. Calls of active or inactive are those of the source.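 Rule for the calls, unless noted: active = compounds lowering colon cancer cell viability after pretreatment blocking the GSK3B kinase; inactive = the rest.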

Experiment [1] relates to Hepatitis C virus NS3 helicase. Nature of the experiment: HCV NS3 helicase inhibitors, primary screen, biochemical, fluorescence polarization, LOPAC1280 library (AID 687035; in the data active = inhibition above about 37%). Conditions: Purified HCV NS3 helicase, Cy5-dT15 ssDNA binding fluorescence polarization; stronger effect = higher value; concentration not given here. For orientation: In fluorescence polarisation assays a small probe gives low polarisation when free and higher when bound to something large.

Experiment [2] in a line: Cy5 fluorescence quenching or enhancement artefacts, artefact control for HCV NS3 helicase inhibitor project, biochemical, LOPAC1280 (AID 687037; call rule not given here). Conditions: Cy5-DNA-NS3h complex fluorescence interference counterscreen. In general terms: The purpose of a counterscreen is to sort out artefacts and off-target activity.
Experiment [3] is described as follows: stimulators of nuclear beta-catenin in C2C12, primary screen, imaging, WNT3A-conditioned medium, mouse C2C12, NPC library (AID 1117326; in the data active = nuclear beta-catenin stimulation mostly above about 4.2%, no sharp cut-off; inactive = mostly below about 10%). Conditions: stronger effect = higher value.
Experiment [4] can be described thus: stimulators of insulin release from INS-1E, primary screen, cell-based, 5 mM glucose, NPC library (AID 1117329;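 active = compound raises insulin release from rat beta cells at 5 mM glucose, no numeric limit stated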). Conditions: rat INS-1E insulin secretion, at 10 µM, stronger effect = higher value.
Experiment [5] can be described thus: growth inhibition of GSK3B-pretreated HCT116 cells – cell-based, CellTiter-Glo, 0.2 to 20 µM (AID 1117336). The conditions noted are these: HCT116 viability after GSK3B inhibitor, at 20 µM, stronger effect = higher value. A general note: In ATP-based viability assays light output follows the ATP content of the culture.
A short description of experiment [6]: inhibition of endothelial tube formation, primary screen, imaging, VEGF stimulated, CD31 staining, tube area, NPC library (AID 1117340;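 active = compound that reduces growth-factor-driven endothelial tube area in a mixed cell culture, no cutoff stated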). The conditions noted are these: VEGF-stimulated ADSC/ECFC co-culture, at 10 µM, stronger effect = higher value.
Experiment [7] is described as follows: glucagon-like peptide 1 release enhancers, primary assay, NCI-H716 cell line, NPC library (AID 1117341;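 active = compound raises GLP1 secretion from the human gut endocrine cells, with no numeric limit stated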). Conditions: NCI-H716 cells, at 10 µM, stronger effect = higher value.
The nature of experiment [8]: HCT116 colon cancer cell growth inhibition, primary screen, CellTiter-Glo luminescence, NPC library (AID 1117342;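 active = compounds that lower survival of HCT116 colon cancer cells in the luminescence readout, no numeric limit stated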). Conditions: at 20 µM (top of the series).
Experiment [9] in a line: CellTiter-Glo luminescent readout of SW480 viability loss, NPC library primary (AID 1117343;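 active = compounds that lower viability of the colon cancer cells in the luminescence readout, with no numeric limit stated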). The conditions noted are these: CellTiter-Glo luminescence; at 20 µM (top of the series).
Experiment [10] is described as follows: decreased DLD-1 cellular survival, CellTiter-Glo luminescent readout, NPC compound collection, primary HTS (AID 1117346;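 active = compounds that lower survival of DLD-1 colon cancer cells in the luminescence readout, no cutoff given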). Conditions: DLD-1 viability, CellTiter-Glo luminescence; at 20 µM (top of the series).
Experiment [11] has as its target 6-phosphogluconate dehydrogenase, decarboxylating (Homo sapiens) (UniProt P52209). Nature of the experiment: 6PGD enzyme inhibitors, primary screen, biochemical, human, recombinant enzyme, NADPH absorbance (AID 1159550;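 active = at least 20% inhibition of 6-phosphogluconate dehydrogenase activity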). The conditions noted are these: recombinant 6PGD, NADPH absorbance 341 nm; at 10 µM; stronger effect = higher value.

6-phosphogluconate dehydrogenase, decarboxylating (Homo sapiens), sequence (P52209 whole entry, looked up): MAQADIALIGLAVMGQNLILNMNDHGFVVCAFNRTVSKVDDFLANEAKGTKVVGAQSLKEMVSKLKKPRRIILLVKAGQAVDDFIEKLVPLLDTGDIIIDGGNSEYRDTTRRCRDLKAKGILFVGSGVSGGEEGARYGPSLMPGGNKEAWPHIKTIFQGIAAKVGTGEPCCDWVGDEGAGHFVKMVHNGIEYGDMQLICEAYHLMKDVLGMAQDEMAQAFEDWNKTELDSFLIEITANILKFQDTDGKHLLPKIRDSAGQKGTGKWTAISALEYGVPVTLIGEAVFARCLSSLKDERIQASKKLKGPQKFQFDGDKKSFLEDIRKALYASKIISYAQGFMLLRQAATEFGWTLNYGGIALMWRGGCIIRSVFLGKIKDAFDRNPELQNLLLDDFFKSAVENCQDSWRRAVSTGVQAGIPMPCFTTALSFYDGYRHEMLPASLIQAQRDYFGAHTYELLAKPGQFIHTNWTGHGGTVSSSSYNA

One may read the inhibition as the drop in the measured response relative to a control, in per cent. `CCCOc1ccccc1-c1nc2n[nH]nc2c(=O)[nH]1`: the inhibition was -1% (inactive) in [1] and -4.08% (inactive) in experiment [11]. Also, the fluorescence ratio (interference) in experiment [2] is 1 (inactive). The nuclear beta-catenin stimulation was -0.2% (inactive) in [3] (at 10 µM) and 0.5% in [3] (stimulation, at 2 µM). The insulin secretion stimulation in experiment [4] is -0.8% (inactive). Further, the viability decrease in [5] is -203% (inactive). In addition, the tube area decrease in [6] was -11.3% (inactive). In addition, the GLP1 secretion stimulation in [7] was 1.4% (inactive). The inhibition of viability in experiment [8] was 17.5% (inactive). Moreover, the viability decrease (inhibition) in [9] was 9.4% (inactive); in [10] it was 1% (inactive).
On to `CC(C)NNC(=O)c1ccncc1`, for which the inhibition in [1] is -3% (inactive); in experiment [11], -0.838% (inactive). Besides, in experiment [2], the fluorescence ratio (interference) was 0.9 (inactive). The nuclear beta-catenin stimulation in [3] (at 10 µM) was 2.3% (inactive); in experiment [3] (stimulation, at 2 µM), -0.3%. Further, the insulin secretion stimulation in experiment [4] is -2.5% (inactive). Further, the viability decrease in [5] was -3.15% (inactive). Also, the tube area decrease in experiment [6] is 5.7% (inactive). Further, the GLP1 secretion stimulation in experiment [7] was 0.4% (inactive). Further, the inhibition of viability in [8] was 4.9% (inactive). The viability decrease (inhibition) in experiment [9] is 34.8% (inactive); in experiment [10] it was 7.6% (inactive).
`CCCN(CCC)C(=O)C(CCC(=O)O)NC(=O)c1ccccc1` (configuration not stated): the inhibition was -4% (inactive) in experiment [1] and 1.53% (inactive) in [11]. Also, the fluorescence ratio (interference) in experiment [2] is 0.9 (inactive). The nuclear beta-catenin stimulation in experiment [3] (at 10 µM) is -0.6% (inactive); in [3] (stimulation, at 2 µM), 0.3%. Also, in [4], the insulin secretion stimulation was 1.3% (inactive). Also, the viability decrease in experiment [5] is -11.7% (inactive). In addition, the tube area decrease in experiment [6] is -25.9% (inactive). Moreover, the GLP1 secretion stimulation in experiment [7] is 0.4% (inactive). For the same compound, in experiment [8], the inhibition of viability was -4.15% (inactive). The viability decrease (inhibition) is -0.1% (inactive) in experiment [9] and -14.6% (inactive) in [10].
For `O=c1c(-c2ccc(O)cc2)coc2cc(O)cc(O)c12`, the inhibition is -1% (inactive) in experiment [1] and 3.56% (inactive) in experiment [11]. In experiment [2], the fluorescence ratio (interference) is 1 (inactive). Moreover, the nuclear beta-catenin stimulation in [3] (at 10 µM) was 8.6% (inactive); in experiment [3] (stimulation, at 2 µM), -1.1%. In addition, in [4], the insulin secretion stimulation is 0.8% (inactive). The viability decrease in [5] was 36.1% (inactive). In experiment [6], the tube area decrease was 54.6% (active). Moreover, the GLP1 secretion stimulation in experiment [7] was 7% (inactive). The inhibition of viability in [8] is -0.9% (inactive). Moreover, the viability decrease (inhibition) is 94.1% (active) in experiment [9] and 8.45% (inactive) in experiment [10].
Turning to `Cc1cc(C(C)(C)C)cc(C)c1CC1=NCCN1`, the inhibition in experiment [1] was 1% (inactive); in [11] it was -1.59% (inactive). The fluorescence ratio (interference) in experiment [2] is 1 (inactive). The nuclear beta-catenin stimulation in experiment [3] (at 10 µM) was 0.1% (inactive); in experiment [3] (stimulation, at 2 µM) it was 1%. Also, in experiment [4], the insulin secretion stimulation was 0.2% (inactive). The viability decrease in experiment [5] was -61.3% (inactive). Also, the tube area decrease in experiment [6] was 5.9% (inactive). Moreover, the GLP1 secretion stimulation in [7] is 4.3% (inactive). Further, the inhibition of viability in [8] was 18.3% (inactive). Further, the viability decrease (inhibition) in [9] was 2.6% (inactive); in experiment [10], 14.6% (inactive).
With `CCn1cc(C(=O)O)c(=O)c2cc3c(cc21)OCO3`, the figures for the inhibition in experiment [1] and in [11] were -1% (inactive) and 15.6% (inactive), respectively. Besides, in experiment [2], the fluorescence ratio (interference) is 1 (inactive). The nuclear beta-catenin stimulation was 0.2% (inactive) in [3] (at 10 µM) and 0.8% in [3] (stimulation, at 2 µM). In addition, in experiment [4], the insulin secretion stimulation was -1.3% (inactive). The viability decrease in experiment [5] was -16% (inactive). For the same compound, the tube area decrease in [6] was 12.1% (inactive). Further, in experiment [7], the GLP1 secretion stimulation was -1.5% (inactive). For the same compound, the inhibition of viability in experiment [8] is -19.5% (inactive). Besides, the viability decrease (inhibition) is 8.3% (inactive) in experiment [9] and 7.15% (inactive) in experiment [10].
